The values that follow come from PubChem BioAssay (NCATS).

The target in test [1] is alpha-glucosidase (Oryza sativa, rice) (UniProt Q653V4). In words: Counterscreen for Glucocerebrosidase Inhibitors: qHTS Assay for Rice alpha-Glucosidase at pH 5.0 (AID 997).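 Further: 0% = full activity with enzyme and -100% = basal without enzyme.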 The gist of the method:
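Rice alpha-glucosidase (4 nM final) with 400 uM 4-methylumbelliferyl-alpha-D-glucopyranoside in citrate buffer pH 5.0, 20 min at room temperature, stopped at pH 10; fluorescence 365/440 nm, compounds 0.7 nM–77 uM, AC50 from Hill fits.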

The nature of test [2]: Validation of Assay for Modulators of Lamin A Splicing (AID 1459; active means well fitted curve in the direction sought with a large enough effect in the signal ratio; the % refers to the signal ratio;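 further: cells exposed to compound for two days before reading; 0% is about no effect; ratio rise marks activators and ratio drop marks inhibitors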). The essentials: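 HeLa S3 lamin A-EGFP/DsRed2 stable clone, 600 cells/well, Opti-MEM 2% FBS; compounds by pin tool; 48 hrs, 37 °C/5% CO2; Acumen 488 nm scan, objects 10-100 um; GFP/RFP intensity ratio.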
Test [3] concerns the target DNA repair nuclease/redox regulator APEX1 (Homo sapiens) (UniProt P27695). As to the kind of experiment: qHTS Validation Assay for Inhibitors of the Human Apurinic/apyrimidinic Endonuclease 1 (APE1) (AID 1705;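 further: TAMRA fluorescence gain over two minutes as APE1 cuts a quenched THF abasic duplex; on the % scale 0 is the no-effect control and ±100 the full control effect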). The gist of the method: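 qHTS, 1536-well. APE1 + cpd 15 min RT → 50 nM TAMRA/BHQ-2 THF-abasic dsDNA substrate → kinetic fluorescence, 3 reads/60 s; delta(read3−read1) = reaction progress. No-enzyme buffer = negative control.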
On the technique in general: In qHTS, concentration-response curves come from the screen itself.

Test [4] can be described thus: Counterscreen for APE1 Inhibitors: Fluorescent Dye Displacement Validation Assay (AID 1707).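 Further: plate controls were ThO with dsDNA and no compound for no effect and ThO without dsDNA for full effect.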 The essentials: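 Assay buffer: Tris-HCl pH7.5 with 50mM NaCl, 2 mM MgCl2, 0.01% Tween-20. Dye 250 nM, duplex 50 nM final. Readout: decrease in ThO endpoint fluorescence, 480 nm excitation, 540 nm emission.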
On the technique in general: The purpose of a counterscreen is to sort out artefacts and off-target activity.

Test [5] addresses Endonuclease 4 (Escherichia coli (strain K12)) (UniProt P0A6C1). As to the kind of experiment: Counterscreen for APE1 Inhibitors: qHTS Validation Assay for Inhibitors of Endonuclease IV (AID 1708). Further: on the % scale 0 is the no-effect control and ±100 the full control effect. The gist of the method:
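qHTS concentration-response format; LOPAC1280 tested under APE1-screen conditions. 2 nM enzyme, 15 min compound preincubation at RT, then 50 nM TAMRA/BHQ-2 abasic substrate; kinetic fluorescence read, three reads at 60 s intervals.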

Test [6] in a line: qHTS for differential inhibitors of proliferation of Plasmodium falciparum line 7G8 (AID 1815).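 Further: parasite growth measured after three days of incubation.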 Further: potency means the concentration at half of the fitted maximal effect.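 On activity change, negative = inhibition: plate controls were vehicle wells for no effect and reference inhibitor wells for full effect.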
Test [7] can be described thus: qHTS for differential inhibitors of proliferation of Plasmodium falciparum line GB4 (AID 1816).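 Further: parasite growth measured after 72 h incubation.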 Further: potency means the concentration at half of the fitted maximal effect.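 On activity change, negative = inhibition: 0% = vehicle DMSO and -100% = reference inhibitor.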 The note with it: Potency: Plasmodium falciparum GB4 proliferation inhibition.
Test [8] can be described thus: qHTS for differential inhibitors of proliferation of Plasmodium falciparum line 3D7 (AID 1876). Further: potency means the concentration at half of the fitted maximal effect.
Test [9] is described as follows: qHTS for differential inhibitors of proliferation of Plasmodium falciparum line D10 (AID 1877).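 Further: parasites grown with compound for 72 h before DNA staining.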 Further: potency means the concentration at half of the fitted maximal effect.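 On activity change, negative = inhibition: plate controls were vehicle wells for no effect and reference inhibitor wells for full effect.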
The nature of test [10]: qHTS for differential inhibitors of proliferation of Plasmodium falciparum line Dd2 (AID 1882). Further: nearly all actives have a fitted effect of over 65% in size. Further: potency means the concentration at half of the fitted maximal effect.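 On activity change, negative = inhibition: plate controls were DMSO vehicle for no effect and 0.29 µM artemisinin for full effect.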 The note with it: Potency: Plasmodium falciparum Dd2 proliferation inhibition. The gist of the method:
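Dd2-infected erythrocytes (0.3% parasitemia, 2.5% hematocrit final) incubated with compound 72 h at 37 C, 5% CO2; lysed with saponin/Triton buffer containing SYBR Green I, incubated overnight in the dark, then read by fluorescence (485/535 nm). Normalized to 0.29 uM artemisinin and DMSO.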

Test [11] can be described thus: qHTS for differential inhibitors of proliferation of Plasmodium falciparum line HB3 (AID 1886).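 Further: parasites grown with compound for 72 h before SYBR Green readout.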 Further: potency means the concentration at half of the fitted maximal effect.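 On activity change, negative = inhibition: plate controls were vehicle for no effect and reference inhibitor for full effect.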 The note with it: Potency: Plasmodium falciparum HB3 proliferation inhibition.
Test [12] in a line: qHTS Assay for Modulators of Human Peripheral Myelin Protein 22 (PMP22) Expression/Activity (AID 1967; active means well fitted curve in the direction sought with a large enough effect in the signal ratio; the % refers to the signal ratio;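 further: 0% = untreated cells and 100% end not stated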). The essentials: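 Luminescence ratio of Pmp22 promoter-driven green luciferase to EF-alpha-driven red luciferase, in engineered mouse MSC80 Schwann cells, served as read-out. Compounds were incubated 24h; untreated cells defined 0% Activity; curves were classified by r2, magnitude and activity.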

Test [13] addresses ATP-dependent DNA helicase Q1 (Homo sapiens) (UniProt P46063). As to the kind of experiment: qHTS Validation Assay for Inhibitors of RecQ-Like Dna Helicase 1 (RECQ1) (AID 2353).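 Further: plate controls were DMSO vehicle for no effect and enzyme-free control for full effect.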 The gist of the method:
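50 nM RECQ1T1 preincubated 15 min with compound in Tris pH 8.0 buffer with MgCl2, DTT, Tween-20 and 2.5 ug/ml poly(dI-dC); started with 200 nM TAMRA/BHQ-2 forked duplex and 2 mM ATP. Unwinding read as fluorescence (525/598 nm), two reads 2 h apart.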

The target of test [14] is RecQ-like DNA helicase BLM (Homo sapiens) (UniProt P54132). As to the kind of experiment: qHTS Validation Assay for Inhibitors of Bloom's syndrome helicase (BLM) (AID 2364).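 Further: plate controls were DMSO vehicle for no effect and enzyme-free control for full effect.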 The essentials:
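Forked 20-bp duplex substrate (200 nM, TAMRA/BHQ-2) plus 2 mM ATP added after 15 min compound preincubation with 50 nM enzyme, pH 8.0, poly(dI-dC) 2.5 ug/ml. Strand separation followed by fluorescence (525/598 nm) over 2 h, normalized to enzyme-free and DMSO controls.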

Test [15] can be described thus: Cytometric Cell-Based qHTS for Inhibitors of the mTORC1 Signaling Pathway in MEF (Tsc2-/-, p53-/-) Cells (AID 2660).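 Further: Tsc2 and p53 null MEFs carrying empty vector with compound for 24 h; percent of cells above a phospho-rpS6 to PI ratio cutoff in each well; plate controls were DMSO for no effect and rapamycin for full effect.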 The gist of the method:
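Cells are plated, treated with compound for 24 hrs at 37 degree Celsius, then fixed, blocked and immunostained for phospho-rpS6 Ser235/236. Propidium iodide counterstain follows. Per-well % positive cells is derived from the PI-normalized phospho-S6 signal.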

Test [16] can be described thus: High Content Imaging Cell-Based qHTS for Inhibitors of the mTORC1 Signaling Pathway in MEF (Tsc2-/-, p53-/-) Cells (AID 2666).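 Further: percent of cells scored positive for phospho-rpS6 Ser235/236 immunostaining by imaging.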 The note with it: at 38.3 µM (top of the series). The gist of the method: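 Cells were plated, dosed with compound after 24 hrs, and incubated another 24 hrs at 37 degree Celsius. Fixed cells were immunostained for phospho-rpS6 Ser235/236 and counterstained, and the normalized signal was scored as % active cells against rapamycin and DMSO controls.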

A short description of test [17]: qHTS Assay for Lipid Storage Modulators (AID 1519; calls by dose curve; on activity change, negative = inhibition: on the % scale 0 is the no-effect control and ±100 the full control effect). To be noted: Drosophila S3 cells, BODIPY lipid droplet/cell ratio, laser cytometry, cells loaded with oleic acid. The essentials: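 Cells seeded at 5,000 per well were treated with compounds over a concentration series and loaded with oleic acid (400 uM, as added). Lipid droplet fluorescence (488 nm excitation, 500-530 nm channel) was read by laser-scanning cytometry and normalized to 20 uM Triacsin C.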

A short description of test [18]: qHTS Assay for Identification of Small Molecule Inducers of Hypoxia Response (AID 2120; active means well fitted curve in the direction sought with a large enough effect in the signal ratio, with a control signal flat, not every such curve was filed as active; the % refers to the signal ratio; further: 0% is about no effect). The gist of the method: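 ME-180 HRE-bla cells plated in Opti-MEM/0.5% dialyzed FBS, rested 4-5 h, then dosed with compound titrations by pin tool. After 17 h at 37 degrees C, CCF4 dye loaded 2.5 h at RT; 460/530 nm ratio gave %Activity and AC50.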
The target of test [19] is Ferritin light chain (Equus caballus) (UniProt P02791). In words: qHTS Validation Assay for Identification of Novel General Anesthetics (AID 2323). Further: on the % scale 0 is the no-effect control and ±100 the full control effect. The gist of the method:
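Fluorescence at 535 nm (excitation 380 nm) reported loss of 1-AMA binding to horse-spleen apoferritin (10 uM) in PBS with 50% saturated 1-aminoanthracene, after 10 min room-temperature incubation with compound; values from Hill fits of normalized response.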

The nature of test [20]: qHTS for differential inhibitors of proliferation of Plasmodium falciparum line W2 (AID 1883).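 Further: potency means the concentration at half of the fitted maximal effect; parasites grown with compound for 72 h before lysis and staining.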 To be noted: Potency: Plasmodium falciparum W2 proliferation inhibition.

Records with an inconclusive call do not appear. Calls of active or inactive are those of the source. Unless noted, the call rests on the fitted dose curve; in most records, active means well fitted curve in the direction sought with a large enough effect; inconclusive means small, poorly fitted or top-dose-only effect, or another doubt; inactive means no such curve, though single readings can be large; an effect the other way counts as inactive or inconclusive.

Sequence of ATP-dependent DNA helicase Q1 (Homo sapiens) (P46063 whole entry, looked up): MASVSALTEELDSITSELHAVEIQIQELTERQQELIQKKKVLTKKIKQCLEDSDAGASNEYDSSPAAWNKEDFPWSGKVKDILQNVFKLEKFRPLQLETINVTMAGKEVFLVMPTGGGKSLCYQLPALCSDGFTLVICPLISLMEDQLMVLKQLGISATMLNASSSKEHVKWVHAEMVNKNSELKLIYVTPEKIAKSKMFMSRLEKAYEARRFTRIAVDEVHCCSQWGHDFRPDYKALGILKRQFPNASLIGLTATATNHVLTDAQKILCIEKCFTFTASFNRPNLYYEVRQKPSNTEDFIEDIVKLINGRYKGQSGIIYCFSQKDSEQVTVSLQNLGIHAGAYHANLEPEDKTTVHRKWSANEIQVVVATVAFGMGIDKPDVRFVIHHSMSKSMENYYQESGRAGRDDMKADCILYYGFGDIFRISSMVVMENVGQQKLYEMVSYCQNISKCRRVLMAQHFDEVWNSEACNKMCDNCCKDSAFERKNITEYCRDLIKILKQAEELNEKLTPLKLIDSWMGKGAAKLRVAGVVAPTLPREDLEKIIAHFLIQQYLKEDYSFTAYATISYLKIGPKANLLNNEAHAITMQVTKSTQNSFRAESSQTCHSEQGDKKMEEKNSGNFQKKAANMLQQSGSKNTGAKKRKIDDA
Sequence of DNA repair nuclease/redox regulator APEX1 (Homo sapiens) (P27695 whole entry, looked up): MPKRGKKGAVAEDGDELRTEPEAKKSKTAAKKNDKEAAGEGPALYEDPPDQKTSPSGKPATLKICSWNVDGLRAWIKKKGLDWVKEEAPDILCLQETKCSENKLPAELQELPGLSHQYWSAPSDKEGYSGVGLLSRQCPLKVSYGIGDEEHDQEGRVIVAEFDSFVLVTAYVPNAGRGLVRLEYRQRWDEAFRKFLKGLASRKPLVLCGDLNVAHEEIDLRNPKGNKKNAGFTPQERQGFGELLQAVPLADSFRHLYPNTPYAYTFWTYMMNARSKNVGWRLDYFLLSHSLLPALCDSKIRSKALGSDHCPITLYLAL
Sequence of RecQ-like DNA helicase BLM (Homo sapiens) (P54132 whole entry, looked up): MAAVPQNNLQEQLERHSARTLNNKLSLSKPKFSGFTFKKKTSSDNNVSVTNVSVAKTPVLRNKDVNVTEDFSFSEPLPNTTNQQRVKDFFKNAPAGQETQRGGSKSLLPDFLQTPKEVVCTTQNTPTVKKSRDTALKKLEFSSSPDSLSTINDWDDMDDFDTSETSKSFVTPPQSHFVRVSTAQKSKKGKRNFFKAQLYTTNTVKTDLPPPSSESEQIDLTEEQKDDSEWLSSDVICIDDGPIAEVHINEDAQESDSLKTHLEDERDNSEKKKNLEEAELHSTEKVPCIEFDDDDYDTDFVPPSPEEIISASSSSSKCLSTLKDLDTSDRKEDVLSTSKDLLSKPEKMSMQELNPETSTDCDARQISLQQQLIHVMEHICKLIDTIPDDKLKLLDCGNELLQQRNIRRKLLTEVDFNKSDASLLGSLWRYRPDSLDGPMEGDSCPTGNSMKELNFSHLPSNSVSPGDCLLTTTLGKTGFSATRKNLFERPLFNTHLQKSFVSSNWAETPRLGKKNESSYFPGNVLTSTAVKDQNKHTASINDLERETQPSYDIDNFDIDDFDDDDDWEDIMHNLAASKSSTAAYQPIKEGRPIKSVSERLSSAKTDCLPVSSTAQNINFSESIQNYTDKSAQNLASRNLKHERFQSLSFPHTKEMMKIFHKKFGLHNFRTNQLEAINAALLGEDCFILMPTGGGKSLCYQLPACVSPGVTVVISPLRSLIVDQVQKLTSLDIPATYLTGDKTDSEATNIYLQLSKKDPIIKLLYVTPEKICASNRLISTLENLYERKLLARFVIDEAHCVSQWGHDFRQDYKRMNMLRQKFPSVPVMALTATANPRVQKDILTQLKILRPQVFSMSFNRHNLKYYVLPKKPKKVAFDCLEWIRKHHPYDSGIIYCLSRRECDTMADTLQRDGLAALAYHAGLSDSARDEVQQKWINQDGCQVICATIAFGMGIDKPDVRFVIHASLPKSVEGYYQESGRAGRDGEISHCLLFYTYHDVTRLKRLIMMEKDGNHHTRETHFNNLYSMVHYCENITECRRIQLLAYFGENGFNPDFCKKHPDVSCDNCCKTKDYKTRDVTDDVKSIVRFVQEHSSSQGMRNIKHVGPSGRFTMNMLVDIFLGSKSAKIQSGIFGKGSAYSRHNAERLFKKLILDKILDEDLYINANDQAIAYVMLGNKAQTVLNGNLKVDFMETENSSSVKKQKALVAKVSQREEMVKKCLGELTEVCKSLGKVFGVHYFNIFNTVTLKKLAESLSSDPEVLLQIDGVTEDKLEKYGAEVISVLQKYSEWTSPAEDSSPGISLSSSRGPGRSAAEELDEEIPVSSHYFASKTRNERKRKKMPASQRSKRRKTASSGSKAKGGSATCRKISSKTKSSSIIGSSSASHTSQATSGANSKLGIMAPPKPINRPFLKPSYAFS
Sequence of Ferritin light chain (Equus caballus) (P02791 2-175 limits assumed): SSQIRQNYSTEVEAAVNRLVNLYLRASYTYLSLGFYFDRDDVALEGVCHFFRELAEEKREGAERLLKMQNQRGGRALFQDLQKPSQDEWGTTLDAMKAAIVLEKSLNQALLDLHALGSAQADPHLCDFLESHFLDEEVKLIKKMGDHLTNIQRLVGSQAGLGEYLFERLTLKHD

As for `O=C1NC(c2cccc([N+](=O)[O-])c2)=CCN1c1ccccc1O`, the compound was called inactive in test [1], in test [2], in test [3], in test [4], in [5] and in test [12]. The compound was classed as inactive in test [13], in test [14], in [15] and in test [16]. Also, the Potency result in [6], in [7], in test [8], in test [9], in test [10] and in [11] was “inactive” each time.
As for `Nc1c2ccccc2nc2ccccc12`, the activity change, negative = inhibition in test [17] (at 57.5 µM (top of the series)) was -13.1% (inactive). Also, the max response was -6.77% in test [17] (measured here: cell count channel max response) and -18.9% in test [17] (measured here: lipid channel max response).
With `COC(=O)C1=CO[C@@H](O)[C@@H]2C(CO)=CC[C@H]12`, the compound was classed as inactive in [15] and in [16].
In the case of `Cc1nn(-c2ccccc2)c(C)c1/C=N/N1CCN(Cc2ccccc2)CC1`, the result in test [15] and in test [16] was inactive.
For the compound `Nc1ncnc2n[nH]c(Nc3ccc(F)cc3)c12`, the outcome in [15] and in test [16] was inactive.
As for `CCCC(=O)c1cc(O)c(O)cc1O`, the call in [18] was inactive.
The same measure, in the same setting: the entry for `CC(=O)OC/C=C(C)/C=C/C=C(C)/C=C/C1=C(C)CCCC1(C)C` is “inactive”; for `O=C(NO)c1ccccc1` it is “inactive”; for `O=C(c1ccccc1)c1ccccc1` it is “inactive”.
`c1ccc2occc2c1`: in test [18], the compound was classed as inactive.
Same read-out and setting: for `O=C(Oc1ccccc1)c1ccccc1O` the value was “inactive”.
With `O=C1NC(=O)/C(=C/c2ccc3c(c2)OC(F)(F)O3)S1`, the compound was classed as inactive in test [15] and in test [16].
Regarding `CC(C)(c1ccc(O)cc1)c1ccc(O)cc1`, the outcome in test [18] was inactive.
In the case of `N[C@@H](Cn1ccc(=O)c(O)c1)C(=O)O`, the result in test [15] and in test [16] was inactive.
For the compound `Brc1ccccc1-c1ccccc1`, in test [18], the outcome was inactive.
The same measure, in the same setting: for `Oc1ccccc1` the value was “inactive”.
With `CC(C)N(CCC(=O)c1ccc2ccccc2c1)Cc1ccccc1`, the call in test [1], in test [3], in [4], in test [5], in [13] and in [16] was inactive. The Potency entry in test [8], in test [9], in test [10] and in test [11] was “inactive” each time.
Turning to `Nc1cccc2c(N)cccc12`, the result in test [18] was inactive.
As to `CCN(CC)CCNC(=O)c1ccc(NS(C)(=O)=O)cc1`, the compound was called inactive in test [15] and in test [16].
With `C[C@]12CCC(=O)C=C1CC[C@@H]1[C@@H]2[C@@H](O)C[C@@]2(C)[C@H]1CC[C@]2(O)C(=O)COC(=O)CCC(=O)O`, the result in test [3], in test [4], in test [5], in test [19], in [13] and in test [14] was inactive. Besides, the Potency result in [7], in test [8], in test [9], in test [10] and in [11] was “inactive” each time.
On to `CCCCC(CC)COC(=O)c1ccccc1C(=O)O` (configuration not stated), for which, in [18], the call was inactive.
As to `Clc1ccc2c(c1)N=C(N1CCNCC1)c1ccccc1N2`, the outcome in test [15] and in test [16] was inactive.
`CC(C)(C)c1ccc(O)c(O)c1`: the compound was classed as inactive in [18].
As for `O=[N+]([O-])c1ccc(-c2nc(-c3ccc(F)cc3)c(-c3ccncc3)[nH]2)cc1`, the outcome in [1], in test [3], in test [5], in test [19], in [15] and in test [16] was inactive. For the same compound, the Potency is 4.47 µM (active) in test [6]; 3.98 µM (active) in test [7]; 3.55 µM (active) in [8]; 5.01 µM (active) in test [9]; 6.31 µM (active) in test [10]; 3.98 µM (active) in test [20]. In addition, the Potency in test [11] was 4.47 µM (active).
For `COc1cc(C=O)ccc1O`, the call in test [18] was inactive.
Same read-out and setting: the entry for `C1=CC2C3C=CC(C3)C2C1` (configuration not stated) is “inactive”.
The same measure, in the same setting: the entry for `CC(C)C(C)(C)C(C)(C)C(C)(C)S` is “inactive”.
